These results are taken from PubChem BioAssay (NCI).

The panel holds about 79,000 compounds, 15% with a hit somewhere; the sample as a whole holds those more often. A number with no mark means an inactive call. The source made the active and inactive calls. Rule as the data show it: active = growth inhibition above about 70%; inactive = the rest.

A short description of experiment [1]: NCI Yeast Anticancer Drug Screen. Data for the rad50 strain (AID 155).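 Also: 0% = growth of vehicle-only cultures of the same strain.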 As to conditions: S. cerevisiae rad50 strain growth inhibition, hits give high values. An outline of the steps:
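Compounds were tested on a yeast strain with an engineered DNA damage repair alteration; the reported value is growth inhibition normalised to vehicle treatment.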

Experiment [2] is described as follows: NCI Yeast Anticancer Drug Screen. Data for the mec2-1 strain (AID 157). As to conditions: S. cerevisiae mec2-1 strain, hits give high values. The method, boiled down: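 Vehicle-treated cultures served as reference for growth inhibition of compound-exposed mec2-1 yeast.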
Experiment [3] is described as follows: NCI Yeast Anticancer Drug Screen. Data for the sgs1 mgt1 strain (AID 161).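 Also: 0% = growth of cultures given vehicle only.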 Conditions: S. cerevisiae sgs1 mgt1 strain, hits give high values. An outline of the steps:
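Inhibition of yeast growth, normalised to vehicle-treated controls, is reported for a strain bearing genetic alterations in DNA damage repair.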

Experiment [4] in a line: NCI Yeast Anticancer Drug Screen. Data for the cln2 rad14 strain (AID 165).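 Also: 0% = growth equal to vehicle treated cultures.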 As to conditions: S. cerevisiae cln2 rad14 strain, hits give high values. The method, boiled down: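 Each compound was tested on cln2 rad14 yeast. Inhibition of growth was calculated against vehicle-exposed controls.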
Experiment [5] in a line: NCI Yeast Anticancer Drug Screen. Data for the bub3 strain (AID 167). As to conditions: S. cerevisiae bub3 mutant strain, hits give high values. The method, boiled down:
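Growth of a checkpoint-deficient yeast mutant is measured after compound exposure. Values represent inhibition relative to vehicle.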

A short description of experiment [6]: NCI Yeast Anticancer Drug Screen. Data for the mlh1 rad18 strain (AID 175). Conditions: S. cerevisiae mlh1 rad18 strain growth inhibition, hits give high values. An outline of the steps:
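Vehicle-treated cultures served as the reference for growth inhibition in a yeast strain carrying DNA damage repair alterations exposed to each compound.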

Where [7] appears, read: at 5.0 µM (retest, dose inferred, filed as 0.5).
Where [8] appears, read: at 50.0 µM (retest, dose inferred, filed as 5.0).

As to `O/N=C1/C(=C/c2ccc3c(c2)OCO3)CCCC1C(NO)c1ccc2c(c1)OCO2` (stereo not given), the growth inhibition was -2% in experiment [1] (setting [7]); 65% in experiment [1] (setting [8]); 82.3% (active) in experiment [1] (at 50.0 µM); -2% in experiment [2] (setting [7]); 3% in experiment [2] (setting [8]); 90.5% (active) in experiment [2] (at 50.0 µM). Besides, the growth inhibition is 4% in experiment [3] (setting [7]); 50% in experiment [3] (setting [8]); 97% (active) in experiment [3] (at 50.0 µM); -5% in experiment [4] (setting [7]); 25% in experiment [4] (setting [8]); -7.15% in experiment [4] (at 50.0 µM). Besides, the growth inhibition in experiment [5] (setting [7]) is -2%; in experiment [5] (setting [8]), 51%; in experiment [5] (at 50.0 µM), 38.4%; in experiment [6] (setting [7]) it was -3%; in experiment [6] (setting [8]) it was 27%; in experiment [6] (at 50.0 µM) it was 97.4% (active).
Turning to `COc1ccc(/C(=N\Nc2ccc(Br)cc2)c2ccccc2/C(=N/Nc2ccc(Br)cc2)c2ccccc2OC)cc1`, the growth inhibition in experiment [1] (setting [7]) is 1%; in experiment [1] (setting [8]), -3%; in experiment [1] (at 50.0 µM), 96% (active); in experiment [2] (setting [7]), -13%; in experiment [2] (setting [8]), 11%; in experiment [2] (at 50.0 µM), 76.3% (active). For the same molecule, the growth inhibition is 5% in experiment [3] (setting [7]); 18% in experiment [3] (setting [8]); 97.2% (active) in experiment [3] (at 50.0 µM); 2% in experiment [4] (setting [7]); 11% in experiment [4] (setting [8]); 54.6% in experiment [4] (at 50.0 µM). The growth inhibition is -7% in experiment [5] (setting [7]); 20% in experiment [5] (setting [8]); 93.5% (active) in experiment [5] (at 50.0 µM); 11% in experiment [6] (setting [7]); 33% in experiment [6] (setting [8]); 96.3% (active) in experiment [6] (at 50.0 µM).
In the case of `ClCc1ccc2oc3ccccc3c2c1`, the growth inhibition in experiment [1] (setting [7]) is -5%; in experiment [1] (setting [8]) it was 8%; in experiment [1] (at 50.0 µM), 30%; in experiment [2] (setting [7]), 1%; in experiment [2] (setting [8]), 0%; in experiment [2] (at 50.0 µM), 17.1%. Besides, the growth inhibition in experiment [3] (setting [7]) was -12%; in experiment [3] (setting [8]), -4%; in experiment [3] (at 50.0 µM), 27.9%; in experiment [4] (setting [7]) it was -1%; in experiment [4] (setting [8]) it was -8%; in experiment [4] (at 50.0 µM), 43.5%. The growth inhibition is 2% in experiment [5] (setting [7]); -7% in experiment [5] (setting [8]); -23.6% in experiment [5] (at 50.0 µM); -3% in experiment [6] (setting [7]); 5% in experiment [6] (setting [8]); 68.6% in experiment [6] (at 50.0 µM).
Consider `Cc1nc(C(N)=S)sc1C(=O)C/C(=N/N)C(=O)Nc1cccc(Cl)c1C`, for which the growth inhibition in experiment [1] (setting [7]) was 8%; in experiment [1] (setting [8]), 24%; in experiment [1] (at 50.0 µM), 26.1%; in experiment [2] (setting [7]), -5%; in experiment [2] (setting [8]) it was 14%; in experiment [2] (at 50.0 µM), 29.6%. Further, the growth inhibition in experiment [3] (setting [7]) was -7%; in experiment [3] (setting [8]), 23%; in experiment [3] (at 50.0 µM) it was -4.95%; in experiment [4] (setting [7]), -28%; in experiment [4] (setting [8]), -15%; in experiment [4] (at 50.0 µM), -15.2%. Moreover, the growth inhibition in experiment [5] (setting [7]) was 5%; in experiment [5] (setting [8]), 23%; in experiment [5] (at 50.0 µM) it was 6.25%; in experiment [6] (setting [7]), 11%; in experiment [6] (setting [8]), 7%; in experiment [6] (at 50.0 µM) it was 37.1%.
For `COC(=O)/C=C1/OC(c2ccccc2)=C(Br)C1=O`, the growth inhibition was 17% in experiment [1] (setting [7]); 17% in experiment [1] (setting [8]); 89.3% (active) in experiment [1] (at 50.0 µM); 11% in experiment [2] (setting [7]); 11% in experiment [2] (setting [8]); 91.3% (active) in experiment [2] (at 50.0 µM). Besides, the growth inhibition in experiment [3] (setting [7]) was 11%; in experiment [3] (setting [8]) it was 11%; in experiment [3] (at 50.0 µM), 86.5% (active); in experiment [4] (setting [7]), -6%; in experiment [4] (setting [8]), -6%; in experiment [4] (at 50.0 µM), 88.3% (active). Also, the growth inhibition is -2% in experiment [5] (setting [7]); -2% in experiment [5] (setting [8]); 88.5% (active) in experiment [5] (at 50.0 µM); 15% in experiment [6] (setting [7]); 15% in experiment [6] (setting [8]); 85.3% (active) in experiment [6] (at 50.0 µM).
Regarding `COc1ccc(C2CC(c3c(O)ccc4ccccc34)=NN2)cc1OC` (stereo not given), the growth inhibition is -4% in experiment [1] (setting [7]); 97% (active) in experiment [1] (setting [8]); 89.2% (active) in experiment [1] (at 50.0 µM); -3% in experiment [2] (setting [7]); 97% (active) in experiment [2] (setting [8]); 91.8% (active) in experiment [2] (at 50.0 µM). For the same molecule, the growth inhibition is -6% in experiment [3] (setting [7]); 97% (active) in experiment [3] (setting [8]); 90.4% (active) in experiment [3] (at 50.0 µM); -11% in experiment [4] (setting [7]); 97% (active) in experiment [4] (setting [8]); 90.2% (active) in experiment [4] (at 50.0 µM). Further, the growth inhibition in experiment [5] (setting [7]) was 8%; in experiment [5] (setting [8]) it was 96% (active); in experiment [5] (at 50.0 µM) it was 90.5% (active); in experiment [6] (setting [7]), -1%; in experiment [6] (setting [8]) it was 97% (active); in experiment [6] (at 50.0 µM), 89.7% (active).
Take `Cc1cc(C)c(O)c(Cc2cc(Cl)cc(Cc3cc(C)cc(C)c3O)c2O)c1`: the growth inhibition in experiment [1] (setting [7]) is 0%; in experiment [1] (setting [8]), 91% (active); in experiment [1] (at 50.0 µM), 94% (active); in experiment [2] (setting [7]), 1%; in experiment [2] (setting [8]), 93% (active); in experiment [2] (at 50.0 µM), 92.5% (active). The growth inhibition is 13% in experiment [3] (setting [7]); 93% (active) in experiment [3] (setting [8]); 95.3% (active) in experiment [3] (at 50.0 µM); 6% in experiment [4] (setting [7]); 91% (active) in experiment [4] (setting [8]); 95.2% (active) in experiment [4] (at 50.0 µM). The growth inhibition in experiment [5] (setting [7]) is -9%; in experiment [5] (setting [8]), 92% (active); in experiment [5] (at 50.0 µM) it was 93.5% (active); in experiment [6] (setting [7]), 15%; in experiment [6] (setting [8]), 92% (active); in experiment [6] (at 50.0 µM), 91.4% (active).
With `OCC1OC(NC(=S)NCSCCC(F)(F)C(F)(F)C(F)(F)C(F)(F)C(F)(F)C(F)(F)F)C(O)C(O)C1O` (stereo not given), the growth inhibition was 17% in experiment [1] (setting [7]); -21% in experiment [1] (setting [8]); 80.8% (active) in experiment [1] (at 50.0 µM); 7% in experiment [2] (setting [7]); 19% in experiment [2] (setting [8]); 93.5% (active) in experiment [2] (at 50.0 µM). The growth inhibition in experiment [3] (setting [7]) was 36%; in experiment [3] (setting [8]), 36%; in experiment [3] (at 50.0 µM), 93.6% (active); in experiment [4] (setting [7]) it was 22%; in experiment [4] (setting [8]), 37%; in experiment [4] (at 50.0 µM), 66.4%. The growth inhibition in experiment [5] (setting [7]) is 7%; in experiment [5] (setting [8]), -8%; in experiment [5] (at 50.0 µM) it was 95.1% (active); in experiment [6] (setting [7]) it was 22%; in experiment [6] (setting [8]) it was -3%; in experiment [6] (at 50.0 µM), 92.3% (active).
As for `CCCCCCc1cc(C(=O)N/N=C\c2cccc([N+](=O)[O-])c2)c2ccccc2n1`, the growth inhibition in experiment [1] (setting [7]) was 0%; in experiment [1] (setting [8]) it was -7%; in experiment [1] (at 50.0 µM), -40.9%; in experiment [2] (setting [7]), -1%; in experiment [2] (setting [8]), -2%; in experiment [2] (at 50.0 µM) it was -9.2%. The growth inhibition was 2% in experiment [3] (setting [7]); 7% in experiment [3] (setting [8]); -19.9% in experiment [3] (at 50.0 µM); -5% in experiment [4] (setting [7]); -17% in experiment [4] (setting [8]); 41% in experiment [4] (at 50.0 µM). Besides, the growth inhibition in experiment [5] (setting [7]) is 0%; in experiment [5] (setting [8]) it was 5%; in experiment [5] (at 50.0 µM) it was 1.45%; in experiment [6] (setting [7]), 0%; in experiment [6] (setting [8]) it was -7%; in experiment [6] (at 50.0 µM), -9.4%.
Take `Clc1ccccc1NN(Cc1ccccn1)c1ccccc1Cl`: the growth inhibition is 16% in experiment [1] (setting [7]); 54% in experiment [1] (setting [8]); 76.5% (active) in experiment [1] (at 50.0 µM); -6% in experiment [2] (setting [7]); 32% in experiment [2] (setting [8]); 58.7% in experiment [2] (at 50.0 µM). Also, the growth inhibition in experiment [3] (setting [7]) was 8%; in experiment [3] (setting [8]), 69%; in experiment [3] (at 50.0 µM), 58.9%; in experiment [4] (setting [7]), -14%; in experiment [4] (setting [8]), 50%; in experiment [4] (at 50.0 µM), 57%. In addition, the growth inhibition was 28% in experiment [5] (setting [7]); 77% (active) in experiment [5] (setting [8]); 88.4% (active) in experiment [5] (at 50.0 µM); 3% in experiment [6] (setting [7]); 59% in experiment [6] (setting [8]); 71.2% (active) in experiment [6] (at 50.0 µM).
